Experimental data taken from publication PMC10726135, “HNF4α isoforms regulate the circadian balance between carbohydrate and lipid metabolism in the liver”.
The full ranking holds about 18,000 sequences; the median of “log2 normalized intensity” is about 0.39, and the highest 2% start at about 6.6. The full list was thinned out, with the highest values kept by preference.

Target: T1, HNF4alpha2 (COS-7 nuclear extract) (Homo sapiens, UniProt P41235 1-474)
T1 sequence: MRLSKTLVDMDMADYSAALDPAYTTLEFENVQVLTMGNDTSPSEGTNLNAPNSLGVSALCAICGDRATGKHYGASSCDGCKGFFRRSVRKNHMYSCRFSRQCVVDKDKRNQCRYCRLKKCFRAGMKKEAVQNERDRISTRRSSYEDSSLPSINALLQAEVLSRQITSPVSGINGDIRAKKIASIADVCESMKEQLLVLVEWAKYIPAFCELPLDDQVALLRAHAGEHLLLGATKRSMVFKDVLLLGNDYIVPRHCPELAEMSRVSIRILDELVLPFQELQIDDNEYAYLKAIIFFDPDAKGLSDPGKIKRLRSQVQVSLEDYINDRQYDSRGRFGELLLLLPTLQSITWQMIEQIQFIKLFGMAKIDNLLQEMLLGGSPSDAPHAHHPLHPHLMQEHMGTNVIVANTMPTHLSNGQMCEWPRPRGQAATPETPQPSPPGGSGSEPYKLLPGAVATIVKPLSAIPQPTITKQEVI
Experiment: protein-binding microarray; COS-7 nuclear extract on double-stranded Agilent 4x180k PBM; binding buffer, salt, pH and temperature not given in the material; high values mean tight binding
Conditions: chain copies: 2; label: 3' end of strand 1 on the slide; dsDNA, one strand shown
In short: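 Using CaPO4, COS-7 cells were transiently transfected with a human HNF4α isoform expression vector, and their nuclear extracts were applied to a custom Agilent SurePrint G3 4x180k double-stranded oligonucleotide array (~60 nt; ~44,000 test sequences in quadruplicate). Bound HNF4α was imaged at 2-µm resolution with an Agilent G2565CA scanner. Agilent software supplied the background-corrected, normalized gProcessedSignal that serves as the binding signal.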

Point of comparison: “CCTCTGTCTCTCAGGCACAGCTCGACCTTTGCCTAGGGAGATTAGAGTATCGGTCGA”, binding signal 5.94 log2 normalized intensity. Against it:
- CACAGCTCGACCTTTGACCTTCGGCTTCCCGCCTAGGGAGATTAGAGTATCGGTCGA — higher, 8.84 log2 normalized intensity
- GCTCAGCTGGTTGCCCCTTTGACCCTCGGGGCCTAGGGAGATTAGAGTATCGGTCGA — higher, 6.11 log2 normalized intensity
- TCTCGCTGCTTCGGCCTTTGACCTCGTGATGCCTAGGGAGATTAGAGTATCGGTCGA — higher, 6.52 log2 normalized intensity
- TCAGGCACAGCTCGACCTTTGACCTTCGGCGCCTAGGGAGATTAGAGTATCGGTCGA — higher, 10.2 log2 normalized intensity
- AGCTCGCTCAGCTGGTTGCCCCTTTGACCCGCCTAGGGAGATTAGAGTATCGGTCGA — higher, 7.89 log2 normalized intensity
- TGGGGTCTCGCTGCTTCGGCCTTTGACCTCGCCTAGGGAGATTAGAGTATCGGTCGA — higher, 7.94 log2 normalized intensity
- CCTTTGACCTTCGGCTTCCCCAGAGAAAGAGCCTAGGGAGATTAGAGTATCGGTCGA — lower, 3.03 log2 normalized intensity
- CCCGCCTTTGACACAGGCGACCTTCGCTCGGCCTAGGGAGATTAGAGTATCGGTCGA — lower, 5.17 log2 normalized intensity
- CAGGGTGGGGTCTCGCTGCTTCGGCCTTTGGCCTAGGGAGATTAGAGTATCGGTCGA — lower, 1.33 log2 normalized intensity
- GCCCCAGCTCGCTCAGCTGGTTGCCCCTTTGCCTAGGGAGATTAGAGTATCGGTCGA — lower, 4.14 log2 normalized intensity
- AAATCCCCGCCTTTGACACAGGCGACCTTCGCCTAGGGAGATTAGAGTATCGGTCGA — lower, 3.94 log2 normalized intensity
- CTTTGACACAGGCGACCTTCGCTCGGCTCGGCCTAGGGAGATTAGAGTATCGGTCGA — lower, 3.46 log2 normalized intensity
- CCTTGCACTATTGACCCAGTGAAACAACACGCCTAGGGAGATTAGAGTATCGGTCGA — lower, 1.65 log2 normalized intensity
- TAGGCCACCTGTGTCAACATGGACTTTGTTGCCTAGGGAGATTAGAGTATCGGTCGA — lower, 5.86 log2 normalized intensity
- TTCTGCCTTATCAGCGGCCCTGTGCTGCCCGCCTAGGGAGATTAGAGTATCGGTCGA — lower, 0.0914 log2 normalized intensity
- CTTGTCTTATCAGCAGGGTCTTTTTGACCTGCCTAGGGAGATTAGAGTATCGGTCGA — lower, 4.38 log2 normalized intensity
- GTCTCTCAGGCACAGCTCGACCTTTGACCTGCCTAGGGAGATTAGAGTATCGGTCGA — higher, 10.1 log2 normalized intensity
- CTATTATGCCTTGACTTCAAATCATACTGAGCCTAGGGAGATTAGAGTATCGGTCGA — lower, 0.897 log2 normalized intensity
- TCAGAGATCAAGATACAGGTCAGACCCTGGGCCTAGGGAGATTAGAGTATCGGTCGA — lower, 0.993 log2 normalized intensity
- CTATTGTCCTATGACCCTGCCAAATCCCCCGCCTAGGGAGATTAGAGTATCGGTCGA — lower, 4.52 log2 normalized intensity
- CATTTTACAGTGCCATTTATCAGTGATTTCGCCTAGGGAGATTAGAGTATCGGTCGA — lower, 0.854 log2 normalized intensity
- TATTCCCAGGTTCCAAAGGTCACCCGTATTGCCTAGGGAGATTAGAGTATCGGTCGA — higher, 6.51 log2 normalized intensity
- CAGAGCTGTCGTCCCAGGGCAAAGGTCACCGCCTAGGGAGATTAGAGTATCGGTCGA — higher, 7.59 log2 normalized intensity
- AGGGCAAAGGTCACCAGCTAAGCTGTTACTGCCTAGGGAGATTAGAGTATCGGTCGA — lower, 5.12 log2 normalized intensity
- GTCCCAGGGCAAAGGTCACCAGCTAAGCTGGCCTAGGGAGATTAGAGTATCGGTCGA — lower, 5.83 log2 normalized intensity
- CTTCCCAGCTGCTGGTCAAAGGGCATTACTGCCTAGGGAGATTAGAGTATCGGTCGA — lower, 4.94 log2 normalized intensity
- TTCCAAAGGTCACCCGTATTCCTTAGCTTAGCCTAGGGAGATTAGAGTATCGGTCGA — lower, 1.6 log2 normalized intensity
- CCAGGTTCCAAAGGTCACCCGTATTCCTTAGCCTAGGGAGATTAGAGTATCGGTCGA — higher, 6.63 log2 normalized intensity
- CTGTCGTCCCAGGGCAAAGGTCACCAGCTAGCCTAGGGAGATTAGAGTATCGGTCGA — higher, 6.66 log2 normalized intensity
- GGGCAAATCTGAGGTCAAAGCTGTCAGAGAGCCTAGGGAGATTAGAGTATCGGTCGA — lower, -0.198 log2 normalized intensity
- GCTGAGGAATTTGGACTTCAGCCCAGGCTGGCCTAGGGAGATTAGAGTATCGGTCGA — lower, 3.66 log2 normalized intensity
- ACCACCTTCCCCCATCCCCAACAAAGCTCTGCCTAGGGAGATTAGAGTATCGGTCGA — lower, 4.7 log2 normalized intensity
- TCTCAAAAGTTTTTCCCTTCTGTTAGAATGGCCTAGGGAGATTAGAGTATCGGTCGA — lower, -0.592 log2 normalized intensity
- CTTCAAGTCAGTTGCATGCAACCTTTGTCCGCCTAGGGAGATTAGAGTATCGGTCGA — lower, 5.67 log2 normalized intensity
- ATATTCACTATCTGATCCTTTACAGAGATAGCCTAGGGAGATTAGAGTATCGGTCGA — lower, -0.305 log2 normalized intensity
- TGTTACTTATAAATAATCTCAACCATACAAGCCTAGGGAGATTAGAGTATCGGTCGA — lower, -0.991 log2 normalized intensity
- CAACCAAGTCCATCTGTATTGCCTCCTTTGGCCTAGGGAGATTAGAGTATCGGTCGA — lower, 1.08 log2 normalized intensity
- TTCCAGGGATGTTTGGCAGCTGAGGATTGTGCCTAGGGAGATTAGAGTATCGGTCGA — lower, 1.61 log2 normalized intensity
- CATCTACCAGCGTAATTCTGGCTCTTTGAGGCCTAGGGAGATTAGAGTATCGGTCGA — lower, 0.87 log2 normalized intensity
- GCGTGAGCCACCGCGCCCCGCCCCCAGTGCGCCTAGGGAGATTAGAGTATCGGTCGA — lower, 5.65 log2 normalized intensity
- GGACCTGAGGCTTTTGAGTCAATAATGGACGCCTAGGGAGATTAGAGTATCGGTCGA — lower, 1.21 log2 normalized intensity
- GAGGCTCAGACCTGACCTTTGGATTCCCAGGCCTAGGGAGATTAGAGTATCGGTCGA — higher, 6.53 log2 normalized intensity
- TACTTTGGACTGGGGACCTGGTCTGAGATAGCCTAGGGAGATTAGAGTATCGGTCGA — lower, 1.75 log2 normalized intensity
- AAGACTTTGGACTTTGGACCTGAGGCTTTTGCCTAGGGAGATTAGAGTATCGGTCGA — higher, 9.84 log2 normalized intensity
- TGCTGGAGATGAGGCTCAGACCTGACCTTTGCCTAGGGAGATTAGAGTATCGGTCGA — higher, 6.49 log2 normalized intensity
- GAGATGAGGCTCAGACCTGACCTTTGGATTGCCTAGGGAGATTAGAGTATCGGTCGA — higher, 7.99 log2 normalized intensity
- ATGTGGGGAAACTGGACTGTAATTTGTGGTGCCTAGGGAGATTAGAGTATCGGTCGA — lower, 1.43 log2 normalized intensity
- ACGTCAGAACTGTCCTTTAACCTCCCTGCAGCCTAGGGAGATTAGAGTATCGGTCGA — lower, 1.99 log2 normalized intensity
- AATGGAAGAATCACAGTGTGGGGCAAATCTGCCTAGGGAGATTAGAGTATCGGTCGA — lower, -0.752 log2 normalized intensity
- ACCAGGGGGCAGAGTGAGCAGCACTTTTGGGCCTAGGGAGATTAGAGTATCGGTCGA — lower, -0.845 log2 normalized intensity
- CTGCCAAAGTTCAGCCTTGGGGCCATTCCAGCCTAGGGAGATTAGAGTATCGGTCGA — lower, 0.325 log2 normalized intensity
- CTCTCCCTCCTCTCTGAGCAGTCAAACTGGGCCTAGGGAGATTAGAGTATCGGTCGA — lower, 1.96 log2 normalized intensity
- CACTGGCTCTGGGGTCAAAGTCCCCTGAGCGCCTAGGGAGATTAGAGTATCGGTCGA — higher, 7.16 log2 normalized intensity
- TCATCGCACCGGCAGGGGAGAACTTCCTCCGCCTAGGGAGATTAGAGTATCGGTCGA — lower, -0.988 log2 normalized intensity
- TCTCTGGGTCAAAGGTCATCGCACCGGCAGGCCTAGGGAGATTAGAGTATCGGTCGA — higher, 7.15 log2 normalized intensity
- CCTGCCTCTCCTCTGAGCTTCATCCTGACCGCCTAGGGAGATTAGAGTATCGGTCGA — lower, 1.62 log2 normalized intensity
- GAGGTGTCAGCCACCCCTCCTCCTGGGGGCGCCTAGGGAGATTAGAGTATCGGTCGA — lower, 2.64 log2 normalized intensity
- AAAGGTCATCGCACCGGCAGGGGAGAACTTGCCTAGGGAGATTAGAGTATCGGTCGA — lower, 0.284 log2 normalized intensity
- AGGTCGCAAGCACTGGCTCTGGGGTCAAAGGCCTAGGGAGATTAGAGTATCGGTCGA — lower, 3.1 log2 normalized intensity
- CCTCCTCTCTGGGTCAAAGGTCATCGCACCGCCTAGGGAGATTAGAGTATCGGTCGA — higher, 7.54 log2 normalized intensity
- CTGGGGCCACCCTCCTCTCTGGGTCAAAGGGCCTAGGGAGATTAGAGTATCGGTCGA — lower, 4.74 log2 normalized intensity
- GCCACCCTCCTCTCTGGGTCAAAGGTCATCGCCTAGGGAGATTAGAGTATCGGTCGA — higher, 9.58 log2 normalized intensity
- GGGGTCAAAGTCCCCTGAGCTTGAGTCCATGCCTAGGGAGATTAGAGTATCGGTCGA — lower, 5.36 log2 normalized intensity
